Screening results from PubChem.
A selection: hits, their analogues and other compounds. The true share with any hit is near 2.4%.
D2 ag-1: agonists of human D2 dopamine receptor | HEK293 T-REx D2 cells, calcium flux agonist mode | activation, % at 2 µM | 340,000 tested, 0.53% active | P14416;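 active = activation over 3 SD above normal in the single-dose calcium agonist read, cut at about 30% in these data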
Target sequence (P14416 whole entry, looked up): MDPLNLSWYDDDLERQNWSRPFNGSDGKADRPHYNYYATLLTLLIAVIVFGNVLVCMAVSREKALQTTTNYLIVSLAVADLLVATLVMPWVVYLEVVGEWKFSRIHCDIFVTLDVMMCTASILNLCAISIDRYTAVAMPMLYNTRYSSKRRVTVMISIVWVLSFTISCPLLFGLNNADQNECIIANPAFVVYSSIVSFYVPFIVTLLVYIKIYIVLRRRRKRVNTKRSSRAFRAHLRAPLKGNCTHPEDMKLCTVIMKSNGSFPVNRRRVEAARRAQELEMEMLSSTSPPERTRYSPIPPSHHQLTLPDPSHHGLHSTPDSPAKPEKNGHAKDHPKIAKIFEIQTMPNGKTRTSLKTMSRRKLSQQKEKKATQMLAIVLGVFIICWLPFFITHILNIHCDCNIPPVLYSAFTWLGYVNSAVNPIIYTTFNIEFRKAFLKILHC
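Agonism is scored from calcium flux in a force-coupled, inducible HEK293 cell line expressing D2, read kinetically for 180 s after compound addition against dopamine controls.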
D2 antag: D2 dopamine receptor (human) antagonism | P14416 | inhibition, % at 10 µM | HEK293 TREx D2 cells, calcium flux, dopamine EC80 | 340,000 tested, 2% active; in the data active = inhibition above about 30%; inactive = below that, where a call was filed
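Read-out: kinetic calcium fluorescence (1 cycle/s) in inducible HEK293 T-REx D2 cells after an EC80 dopamine addition that followed 180 s compound preincubation. Loss of the dopamine response indicates antagonism.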
D2 ag-2: agonists of human D2 dopamine receptor (beta-arrestin); P14416; AID 624465; DiscoveRx PathHunter D2 beta-arrestin, luminescence, 90 min; 100% = 57 uM dopamine signal; 360,000 tested, 0.084% active; activation, % (no concentration beside the values); in the data active = activation above about 40%; inconclusive = between about 15% and that limit
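DiscoveRx PathHunter D2 beta-arrestin cells (2,100/well) attached overnight, then compound-stimulated 90 min at 37 C in HBSS/10 mM HEPES/0.1% Tween-20 buffer; beta-galactosidase complementation read by luminescence after 1 h at ambient temperature. Dopamine 57 uM final (EC100) as control.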
D2 PAM-1: positive allosteric modulators of human D2 dopamine receptor. P14416. DiscoveRx D2 beta-arrestin cells, luminescence, 90 min; 100% = 57 uM dopamine signal. potentiation, % (test concentration not listed). 360,000 tested, 0.23% active; in the data active = potentiation above about 50%; inconclusive = mostly about 30% to 49%
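PathHunter D2 cells, attached overnight at 37 deg C, received compound in DMSO plus dopamine at EC20 (50 nM final) for 90 min at 37 deg C. Beta-arrestin recruitment was read as luminescence after 1 h with detection reagent at ambient temperature.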
D2 PAM-2: positively modulates the human D2 dopamine receptor allosterically | HEK293 T-REx D2, calcium flux, EC20 dopamine potentiation | P14416 | 340,000 tested, 0.34% active | AID 485347 | potentiation, % at 10 µM;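 active = potentiation over 3 SD above the plate norm, cut at about 30% in these data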
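Cells plated with tetracycline inducer and held overnight at 30 C; calcium dye loaded 30–90 min at room temperature; baseline taken, compound added and read 180 s; EC20 dopamine then added and read 180 s.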
Each line names hits and unclear results; the compound was inactive in the other large screens.

CCN1CCCC1CNC(=O)c1ccc(Sc2ccccc2Cl)c([N+](=O)[O-])c1 (configuration not stated)	D2 antag 72.2
O=C1CC(c2cccs2)CC2=C1C(c1ccccc1)n1ncnc1N2 (configuration not stated)	none
O=C(c1ccccc1)N1CCCCCC1	none
CCOC(=O)c1c(C)[nH]c(C(=O)Cn2nnc(-c3ccccc3Cl)n2)c1C	none
O=C(NC(=S)N1CCN(c2ccc([N+](=O)[O-])cc2)CC1)c1ccccc1	D2 antag 31
Cc1ccc(NC(=O)c2ccc(=O)n(Cc3ccccc3C)c2)c(C)c1	none (no result: D2 antag, D2 ag-2, D2 PAM-1)
CCOc1cccc(CN2CCCC(N3CCN(c4cccc(Cl)c4)CC3)C2)c1O (configuration not stated)	D2 antag 37
CC1=CC(C)(C)Nc2ccc(OC(=O)c3ccco3)cc21	D2 PAM-1 51
CC(=O)c1ccc(N2CCN(C(=O)c3cccc(Oc4ccccc4)c3)CC2)cc1	D2 antag 35
CCOC(=O)C1=CCN(S(=O)(=O)c2ccc(C)cc2)C1c1ccc(CC)cc1 (configuration not stated)	none (no result: D2 ag-1, D2 antag, D2 PAM-2)
O=C(Nc1ccnn1C1CCN(CCCc2ccccc2)CC1)c1cccc(F)c1	D2 ag-1 34
Cc1cc(S(=O)(=O)N2CCN(Cc3noc(CCC(=O)N4CCCCC4)n3)CC2)ccc1F	none (no result: D2 antag, D2 ag-2, D2 PAM-1)
COc1ccc(OC)c(CN2CCN(C(=O)c3ccc(F)cc3)CC2)c1	D2 antag 41
O=C(CCc1ccccc1)NC(=S)Nc1cccc(Br)c1	D2 ag-2 inconclusive, D2 PAM-1 80
O=C(c1cccs1)N1CCN(C(=O)C2CCCO2)CC1 (configuration not stated)	D2 antag 37.4
Cc1cc(C)c(CN2CCC(n3nccc3NC(=O)c3ccccc3Cl)CC2)cc1C	none
O=C(NCCc1ccc(Cl)cc1)c1ccc(CS(=O)(=O)c2ccc(Cl)cc2)o1	none (no result: D2 ag-1, D2 antag, D2 ag-2, D2 PAM-1)
O=C(Nc1ccccc1C(=O)Nc1ccccc1)c1cccs1	none (no result: D2 PAM-2)
C=C(C)COc1ccc(-c2[nH]ncc2-c2ccccc2)c(O)c1	D2 PAM-1 83.6
Cc1cc(=O)[nH]c(SCC(=O)NCC2CCCO2)n1 (configuration not stated)	D2 antag 34.0
CCc1cc(=O)oc2cc(C)cc(OCC(=O)N3CCC(C(=O)NC(C)C)(c4ccccc4)CC3)c12	D2 antag 53
Cc1coc2c(C)c3oc(=O)c(CCC(=O)N4CCC(C(=O)NCCCC(=O)O)(c5ccccc5)CC4)c(C)c3cc12	D2 PAM-2 41
Cc1ccc(C)c(Cn2nc3c4ccccc4n(Cc4ccccc4)cc-3c2=O)c1	D2 antag 30
Cc1ccc(Cl)c(OCCCCN(C)Cc2ccccc2)c1	D2 antag 45
CCS(=O)(=O)N1CCCc2cc(C(=O)Nc3cc([N+](=O)[O-])ccc3C)ccc21	none (no result: D2 antag, D2 ag-2, D2 PAM-1)
Clc1ccccc1CN1CCN(CCCc2ccccc2)CC1	D2 antag 65
COc1ccccc1N1CC(C(=O)Nc2nc(C)cs2)CC1=O (configuration not stated)	none
CCOc1ccc(-n2c(Cc3cc(=O)[nH]c(=O)[nH]3)nnc2SCC)cc1	D2 antag 40
CC(=O)CSc1nnc(-c2ccc(S(=O)(=O)N3CCCC3)cc2)n1C	none
Cc1ccc(C(=O)Nc2nnc(S(=O)(=O)N(C)Cc3ccc(Cl)cc3)s2)cc1	none (no result: D2 antag, D2 ag-2, D2 PAM-1)
COc1ccc(CCNC(=O)CCSCc2ccccc2Cl)cc1OC	none (no result: D2 antag, D2 ag-2, D2 PAM-1)
Cc1cccc(S(=O)(=O)NC(=O)C2(C)CCN2C(=O)CC2CCCCC2)c1 (configuration not stated)	none (no result: D2 ag-1, D2 antag, D2 PAM-2)
CCOc1ncccc1C(=O)OCC(=O)NC1CCCCCC1	D2 antag 31
Cc1ccc(OCC(O)Cn2c3ccccc3c3ccccc32)cc1 (configuration not stated)	none
